Test results as given in the supplement of paper PMC10849652.
The full data set covers some 8,800 targets. This sample favours those with a hit. About 0.5% of all pairs of compound and target were hits.

Tests used:
Test in all cases: log2 fold change, soluble protein after heating vs DMSO (PISA); higher = thermal stabilisation; K562 lysate, 10 uM; active = over 0.2 and 3.5 SD of the protein, either way, in both replicates (recomputed)
[1] = compound: C1=CC=C(C=C1)[C@H](COC2=CC3=C(C=C2)NC(=O)N3)NC(=O)C4=CC=CN(C4=O)CC5=CC(=C(C=C5)F)F
Outline: (§1)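 Thermal stability, expressed as log-two fold change relative to solvent controls, is given from duplicates. Crude K562 extract in PBS pH 7.4 with 1 mM MgCl2, at 1 mg/mL protein, was treated with 10 μM compound for 30 min and heated in aliquots for 3 min across 48°C-58°C. After pooling, adjustment to 0.5% NP-40 at 4°C and centrifugation at 21,000xg for 90 min, supernatant protein was measured by TMTpro 16plex LC-MS/MS with channel sums equalised.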

[2] = compound: CC1=C(SC2=C1C(=N[C@H](C3=NN=C(N32)C)CC(=O)N)C4=CC=C(C=C4)Cl)C
Outline: as §1

[3] = compound: CC1=C2C(=CC=C1)N=C(N(C2=O)C3=CC=CC=C3C)CN4C=NC5=C(N=CN=C54)N
Outline: as §1

[4] = compound: Cc1sc2c(c1C)C(c1ccc(Cl)cc1)=N[C@@H](CC(=O)OC(C)(C)C)c1nnc(C)n1-2
Outline: as §1

[5] = compound: c1ccc([C@@H]2C[C@H]2NC2CCNCC2)cc1
Outline: as §1

Measured: log2 fold change

EIF2B4 (UniProt Q9UI10)
Sequence of UniProt Q9UI10 (Q9UI10 whole entry, looked up): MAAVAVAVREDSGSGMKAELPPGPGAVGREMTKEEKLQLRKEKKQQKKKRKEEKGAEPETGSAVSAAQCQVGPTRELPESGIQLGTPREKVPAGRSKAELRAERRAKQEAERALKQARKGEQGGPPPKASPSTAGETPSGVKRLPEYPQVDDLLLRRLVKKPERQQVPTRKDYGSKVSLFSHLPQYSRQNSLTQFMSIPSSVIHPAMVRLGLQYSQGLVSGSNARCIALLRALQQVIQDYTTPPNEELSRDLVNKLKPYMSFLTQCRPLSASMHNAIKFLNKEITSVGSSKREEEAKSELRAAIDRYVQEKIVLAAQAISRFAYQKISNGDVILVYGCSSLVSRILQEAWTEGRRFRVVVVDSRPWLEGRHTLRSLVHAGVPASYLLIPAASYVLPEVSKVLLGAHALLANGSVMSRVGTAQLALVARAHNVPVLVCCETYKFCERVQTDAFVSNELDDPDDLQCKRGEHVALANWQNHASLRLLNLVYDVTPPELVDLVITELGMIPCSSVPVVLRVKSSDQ
inactive: [1] 0.028 | [2] 0.079 | [3] -0.005 | [4] -0.224

GBF1 (UniProt Q92538)
inactive: [1] -0.044 | [2] 0 | [3] 0.005 | [4] 0.016 | [5] 0.011

DSN1 (UniProt Q9H410)
inactive: [1] -0.012 | [2] 0.053 | [3] 0.019 | [4] -0.013 | [5] 0.02

FREM2 (UniProt Q5SZK8)
inactive: [1] 0 | [2] 0.074 | [3] 0.003 | [4] -0.133 | [5] -0.212

EPRS (UniProt P07814)
inactive: [1] -0.005 | [2] 0.002 | [3] 0.003 | [4] 0.043 | [5] 0.016

FAU (UniProt E9PR30)
inactive: [1] 0.001 | [2] 0.06 | [3] -0.008 | [4] 0.018 | [5] 0.135

FXR1 (UniProt P51114)
inactive: [1] -0.028 | [2] -0.016 | [3] -0.009 | [4] 0.04 | [5] 0.027

DUS3L (UniProt Q96G46)
Sequence of UniProt Q96G46 (Q96G46 whole entry, looked up): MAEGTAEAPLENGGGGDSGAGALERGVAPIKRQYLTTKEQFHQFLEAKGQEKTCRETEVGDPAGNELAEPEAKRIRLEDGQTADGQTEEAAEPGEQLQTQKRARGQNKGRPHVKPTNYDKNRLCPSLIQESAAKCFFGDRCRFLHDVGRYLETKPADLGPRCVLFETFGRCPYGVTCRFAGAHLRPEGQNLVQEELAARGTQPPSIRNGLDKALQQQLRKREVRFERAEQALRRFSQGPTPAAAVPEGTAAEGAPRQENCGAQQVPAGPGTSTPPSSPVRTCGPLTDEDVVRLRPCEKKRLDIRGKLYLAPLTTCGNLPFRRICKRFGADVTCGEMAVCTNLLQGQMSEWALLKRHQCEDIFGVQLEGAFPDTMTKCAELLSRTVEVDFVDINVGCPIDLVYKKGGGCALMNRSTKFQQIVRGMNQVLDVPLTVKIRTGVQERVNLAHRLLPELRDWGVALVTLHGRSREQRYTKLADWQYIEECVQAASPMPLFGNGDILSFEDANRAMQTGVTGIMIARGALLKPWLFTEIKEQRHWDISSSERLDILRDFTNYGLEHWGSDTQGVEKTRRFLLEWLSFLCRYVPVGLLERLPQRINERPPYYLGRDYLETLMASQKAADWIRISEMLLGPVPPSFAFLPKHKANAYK
inactive: [1] 0.084 | [2] -0.001 | [3] 0.005 | [4] -0.001 | [5] 0.098

FECH isoform 2 (UniProt P22830)
inactive: [1] 0.06 | [2] -0.101 | [3] -0.126 | [4] -0.229 | [5] -0.092

DTYMK (UniProt P23919)
Sequence of UniProt P23919 (P23919 whole entry, looked up): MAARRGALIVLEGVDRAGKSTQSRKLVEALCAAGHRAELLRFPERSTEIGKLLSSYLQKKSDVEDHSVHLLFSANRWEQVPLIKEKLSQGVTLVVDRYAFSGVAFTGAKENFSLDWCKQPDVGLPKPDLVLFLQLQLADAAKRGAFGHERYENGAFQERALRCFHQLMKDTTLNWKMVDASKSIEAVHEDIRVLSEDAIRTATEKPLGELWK
inactive: [1] -0.041 | [2] 0.014 | [3] -0.029 | [4] -0.096 | [5] 0.098

EHD2 (UniProt Q9NZN4)
Sequence of UniProt Q9NZN4 (Q9NZN4 whole entry, looked up): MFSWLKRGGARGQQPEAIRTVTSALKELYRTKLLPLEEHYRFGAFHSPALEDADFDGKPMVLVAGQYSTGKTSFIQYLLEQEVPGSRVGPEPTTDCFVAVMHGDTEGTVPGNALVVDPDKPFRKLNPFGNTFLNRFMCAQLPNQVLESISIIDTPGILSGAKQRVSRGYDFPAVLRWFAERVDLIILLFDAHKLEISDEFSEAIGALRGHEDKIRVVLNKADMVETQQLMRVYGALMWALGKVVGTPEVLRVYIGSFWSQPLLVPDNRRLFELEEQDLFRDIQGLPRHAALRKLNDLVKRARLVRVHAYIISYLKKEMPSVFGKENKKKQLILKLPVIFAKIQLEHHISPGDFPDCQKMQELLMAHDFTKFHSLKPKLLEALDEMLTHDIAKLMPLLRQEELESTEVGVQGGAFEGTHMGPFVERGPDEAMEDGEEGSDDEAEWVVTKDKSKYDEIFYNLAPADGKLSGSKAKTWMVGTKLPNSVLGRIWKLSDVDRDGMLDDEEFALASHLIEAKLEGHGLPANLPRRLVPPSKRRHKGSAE
inactive: [1] -0.074 | [2] -0.065 | [3] 0.003 | [4] -0.069 | [5] 0.087

EXO5 (UniProt Q9H790)
inactive: [1] 0.033 | [2] -0.179

GFPT1 (UniProt Q06210)
inactive: [1] -0.021 | [2] -0.001 | [3] 0.021 | [4] 0.019 | [5] 0.058

FBXO22 (UniProt Q8NEZ5)
inactive: [1] -0.007 | [2] -0.004 | [3] 0.03 | [4] 0.02 | [5] 0.083

GAMT (UniProt Q14353)
inactive: [1] -0.025 | [2] -0.083 | [3] -0.002 | [4] 0.114 | [5] 0.005

ENO2 (UniProt P09104)
inactive: [1] 0.019 | [2] -0.122 | [3] 0.037 | [4] -0.009 | [5] -0.153

DSTN (UniProt P60981)
Sequence of UniProt P60981 (P60981 whole entry, looked up): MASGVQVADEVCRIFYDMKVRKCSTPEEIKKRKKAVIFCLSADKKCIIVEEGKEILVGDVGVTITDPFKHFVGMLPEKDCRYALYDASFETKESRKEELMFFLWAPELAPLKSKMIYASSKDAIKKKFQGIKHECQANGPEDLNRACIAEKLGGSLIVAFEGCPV
inactive: [1] 0.043 | [2] -0.051 | [3] -0.016 | [4] 0.018 | [5] -0.06

EPB41, A0A2R8Y6D0
inactive: [1] -0.052 | [2] 0.028 | [3] -0.071 | [4] 0.048 | [5] 0.11

EBP (UniProt Q15125)
Sequence of UniProt Q15125 (Q15125 whole entry, looked up): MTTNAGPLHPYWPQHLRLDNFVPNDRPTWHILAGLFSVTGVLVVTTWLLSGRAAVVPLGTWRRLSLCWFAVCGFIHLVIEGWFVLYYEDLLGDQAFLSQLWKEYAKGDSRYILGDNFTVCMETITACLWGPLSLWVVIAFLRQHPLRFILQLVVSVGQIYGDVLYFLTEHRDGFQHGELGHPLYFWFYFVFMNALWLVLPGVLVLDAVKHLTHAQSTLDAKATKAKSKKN
inactive: [1] -0.011 | [2] -0.061 | [3] 0.022 | [4] 0.09 | [5] -0.141

FARSB (UniProt Q9NSD9)
inactive: [1] -0.014 | [2] 0.036 | [3] -0.004 | [4] 0.02 | [5] 0.052

ENGASE (UniProt Q8NFI3)
inactive: [1] 0.042 | [2] 0.017 | [3] 0.038 | [4] 0.017 | [5] -0.023

FOXK1 (UniProt P85037)
inactive: [1] 0.022 | [2] 0.017 | [3] -0.001 | [4] 0.032 | [5] -0.009

DUS2 (UniProt Q9NX74)
inactive: [1] 0.037 | [2] 0.018 | [3] -0.018 | [4] 0.055 | [5] 0.116

GAPVD1 (UniProt Q14C86)
inactive: [1] 0.036 | [2] -0.067

FASTKD2 (UniProt Q9NYY8)
inactive: [1] -0.013 | [2] 0.044 | [3] 0.018 | [4] 0.017 | [5] 0.002

FNTB (UniProt P49356)
inactive: [1] 0.023 | [2] 0.135 | [3] 0.015 | [4] -0.008 | [5] 0.038

FANCI (UniProt Q9NVI1)
inactive: [1] -0.051 | [2] -0.009 | [3] 0.029 | [4] 0.015 | [5] 0.088

FADS3 (UniProt Q9Y5Q0)
inactive: [1] 0.021 | [2] 0.018 | [3] -0.227 | [4] -0.06 | [5] -0.115

FIG4 (UniProt Q92562)
inactive: [1] -0.107 | [2] -0.108 | [3] 0.037 | [4] 0.039 | [5] -0.037

DUSP22 isoform 2 (UniProt Q9NRW4)
inactive: [1] 0.05 | [2] -0.068 | [3] 0.038 | [4] 0.099 | [5] -0.028

FKBP1A (UniProt P62942)
inactive: [1] 0.011 | [2] -0.134 | [3] -0.069 | [4] -0.01 | [5] -0.214

DYNC1I2 isoform 5 (UniProt Q13409)
inactive: [1] 0.049 | [2] -0.03 | [3] -0.012 | [4] -0.018 | [5] 0.021

EMP3 (UniProt P54852)
Sequence of UniProt P54852 (P54852 whole entry, looked up): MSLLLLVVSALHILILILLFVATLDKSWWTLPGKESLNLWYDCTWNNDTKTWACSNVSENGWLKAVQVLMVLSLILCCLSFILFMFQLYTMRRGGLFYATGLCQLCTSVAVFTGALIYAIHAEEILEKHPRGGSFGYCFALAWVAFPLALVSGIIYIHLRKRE
inactive: [1] 0.026 | [2] -0.028 | [3] -0.038 | [4] -0.113 | [5] -0.345

GGT7 (UniProt Q9UJ14)
Sequence of UniProt Q9UJ14 (Q9UJ14 whole entry, looked up): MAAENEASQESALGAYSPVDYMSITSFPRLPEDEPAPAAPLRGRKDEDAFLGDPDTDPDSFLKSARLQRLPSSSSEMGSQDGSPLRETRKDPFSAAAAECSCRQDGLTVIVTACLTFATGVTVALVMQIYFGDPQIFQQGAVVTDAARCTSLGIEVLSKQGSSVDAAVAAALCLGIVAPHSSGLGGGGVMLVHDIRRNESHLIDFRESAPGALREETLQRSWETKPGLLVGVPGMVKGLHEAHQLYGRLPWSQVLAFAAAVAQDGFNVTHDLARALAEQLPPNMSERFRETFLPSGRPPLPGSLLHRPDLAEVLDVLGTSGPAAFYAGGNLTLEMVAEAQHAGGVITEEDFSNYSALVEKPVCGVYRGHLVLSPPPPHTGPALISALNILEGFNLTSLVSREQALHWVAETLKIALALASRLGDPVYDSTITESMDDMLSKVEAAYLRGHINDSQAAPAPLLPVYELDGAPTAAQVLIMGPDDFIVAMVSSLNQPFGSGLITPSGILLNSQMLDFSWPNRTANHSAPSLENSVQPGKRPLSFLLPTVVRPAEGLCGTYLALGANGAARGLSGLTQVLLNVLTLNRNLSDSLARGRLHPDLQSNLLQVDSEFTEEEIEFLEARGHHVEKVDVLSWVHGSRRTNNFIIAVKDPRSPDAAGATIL
inactive: [1] -0.138 | [2] 0.017 | [3] 0.103 | [4] -0.015 | [5] -0.048

EWSR1 isoform 5 (UniProt Q01844)
inactive: [1] 0.047 | [2] -0.024 | [3] -0.012 | [4] 0.053 | [5] 0.002

FIBP (UniProt O43427)
inactive: [1] -0.018 | [2] 0 | [3] -0.044 | [4] -0.027 | [5] -0.002

ERCC4 (UniProt Q92889)
inactive: [1] -0.038 | [2] 0.036 | [3] 0.043 | [4] -0.008
active: [5] -0.305

ESRRA (UniProt P11474)
inactive: [1] 0.204 | [2] -0.018 | [3] 0.029 | [4] 0.046 | [5] 0.264

GATAD2A isoform 3 (UniProt Q86YP4)
Sequence of UniProt Q86YP4 (Q86YP4 whole entry, looked up): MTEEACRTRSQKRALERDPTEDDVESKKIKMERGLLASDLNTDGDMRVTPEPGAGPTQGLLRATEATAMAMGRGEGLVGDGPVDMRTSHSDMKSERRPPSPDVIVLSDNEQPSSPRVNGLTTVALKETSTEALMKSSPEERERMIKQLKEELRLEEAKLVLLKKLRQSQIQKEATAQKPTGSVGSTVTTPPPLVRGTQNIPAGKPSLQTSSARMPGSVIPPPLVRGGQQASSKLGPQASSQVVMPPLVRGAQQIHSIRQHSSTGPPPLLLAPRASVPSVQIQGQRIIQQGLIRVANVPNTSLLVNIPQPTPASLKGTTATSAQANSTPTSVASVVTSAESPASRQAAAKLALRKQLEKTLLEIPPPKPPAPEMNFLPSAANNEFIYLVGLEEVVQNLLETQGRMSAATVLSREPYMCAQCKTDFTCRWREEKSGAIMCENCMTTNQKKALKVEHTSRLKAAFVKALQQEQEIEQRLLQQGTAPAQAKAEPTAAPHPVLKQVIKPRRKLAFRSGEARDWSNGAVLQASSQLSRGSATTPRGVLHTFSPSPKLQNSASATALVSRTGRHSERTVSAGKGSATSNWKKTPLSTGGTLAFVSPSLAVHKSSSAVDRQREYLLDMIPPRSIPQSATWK
inactive: [1] -0.01 | [2] -0.006 | [3] 0.032 | [4] -0.015 | [5] 0.036

GAPDH (UniProt P04406)
Sequence of UniProt P04406 (P04406 whole entry, looked up): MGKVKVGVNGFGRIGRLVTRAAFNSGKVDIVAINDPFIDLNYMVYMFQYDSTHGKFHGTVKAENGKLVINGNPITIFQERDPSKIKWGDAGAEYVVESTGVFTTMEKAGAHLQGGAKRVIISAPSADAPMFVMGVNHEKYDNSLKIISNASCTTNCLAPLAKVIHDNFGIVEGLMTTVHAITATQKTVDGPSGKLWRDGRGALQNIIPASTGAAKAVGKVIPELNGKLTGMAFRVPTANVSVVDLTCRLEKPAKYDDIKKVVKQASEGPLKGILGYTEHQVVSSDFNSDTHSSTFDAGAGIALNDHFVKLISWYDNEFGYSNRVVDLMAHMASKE
inactive: [1] 0.004 | [2] 0.008 | [3] -0.018 | [4] 0.008 | [5] 0.052

GIGYF2 (UniProt Q6Y7W6)
inactive: [1] 0.047 | [2] -0.054 | [3] 0.011 | [4] -0.076 | [5] 0.033

EIF2D (UniProt P41214)
inactive: [1] -0.007 | [2] -0.012 | [3] 0.044 | [4] 0.003 | [5] 0.049

DYNC1I2 isoform 2 (UniProt Q13409)
inactive: [1] -0.011 | [2] 0.253 | [3] -0.005 | [4] 0.082 | [5] 0.155

GALNT2 (UniProt Q10471)
inactive: [1] 0.018 | [2] -0.009 | [3] 0.021 | [4] 0.004 | [5] -0.021

ECH1 (UniProt Q13011)
inactive: [1] -0.059 | [2] 0.008 | [3] -0.006 | [4] -0.026 | [5] 0.012

EXOC6 (UniProt Q8TAG9)
inactive: [1] -0.035 | [2] -0.022 | [3] -0.006 | [4] 0.037 | [5] 0.151

EFCAB14 (UniProt O75071)
inactive: [1] 0.099 | [2] -0.074 | [3] 0.088 | [4] -0.014 | [5] 0.013

GALK1 isoform 2 (UniProt P51570)
Sequence of UniProt P51570 (P51570 whole entry, looked up): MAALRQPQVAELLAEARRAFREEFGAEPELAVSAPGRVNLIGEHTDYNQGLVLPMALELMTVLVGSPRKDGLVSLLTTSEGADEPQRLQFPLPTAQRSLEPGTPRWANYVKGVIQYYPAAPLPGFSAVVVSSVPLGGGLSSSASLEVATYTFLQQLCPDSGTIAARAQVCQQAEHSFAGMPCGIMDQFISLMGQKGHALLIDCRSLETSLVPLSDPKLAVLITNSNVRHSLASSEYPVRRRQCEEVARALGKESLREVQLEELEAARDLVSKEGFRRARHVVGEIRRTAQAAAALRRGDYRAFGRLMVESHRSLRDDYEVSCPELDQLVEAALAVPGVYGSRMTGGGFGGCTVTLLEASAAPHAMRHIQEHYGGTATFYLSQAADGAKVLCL
inactive: [1] 0.014 | [2] 0.027 | [3] 0.035 | [4] 0.006 | [5] 0.073

FBRSL1, A0A3B3IRR3
inactive: [1] 0.002 | [2] 0.005 | [3] -0.021 | [4] 0.02 | [5] -0.028

GEMIN2 (UniProt O14893)
Sequence of UniProt O14893 (O14893 whole entry, looked up): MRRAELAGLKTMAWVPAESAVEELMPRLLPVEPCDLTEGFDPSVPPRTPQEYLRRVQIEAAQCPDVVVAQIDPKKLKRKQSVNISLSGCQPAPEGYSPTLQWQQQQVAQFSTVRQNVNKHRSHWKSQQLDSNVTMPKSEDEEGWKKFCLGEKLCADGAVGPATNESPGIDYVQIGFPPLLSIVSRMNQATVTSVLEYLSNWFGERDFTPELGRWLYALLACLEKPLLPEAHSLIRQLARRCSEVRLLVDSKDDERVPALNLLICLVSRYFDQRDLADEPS
inactive: [1] -0.009 | [2] 0.01 | [3] -0.023 | [4] 0.015 | [5] -0.043

FANCD2 isoform 1 (UniProt Q9BXW9)
inactive: [1] -0.002 | [2] 0.039 | [3] 0.012 | [4] -0.018 | [5] -0.054

ENSA isoform 3 (UniProt O43768)
Sequence of UniProt O43768 (O43768 whole entry, looked up): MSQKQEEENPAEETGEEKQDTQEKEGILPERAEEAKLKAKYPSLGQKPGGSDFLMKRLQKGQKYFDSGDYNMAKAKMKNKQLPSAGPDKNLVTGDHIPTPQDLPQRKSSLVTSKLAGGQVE
inactive: [1] 0.037 | [2] -0.027 | [3] -0.024 | [4] -0.008 | [5] 0.02

FBXO38 (UniProt Q6PIJ6)
inactive: [1] -0.007 | [2] 0.094 | [3] 0.007 | [4] 0.068 | [5] 0.013

FBXO30 (UniProt Q8TB52)
inactive: [1] -0.034 | [2] 0.011 | [3] -0.041 | [4] 0.036 | [5] 0.12
